Reference: PubChem BioAssay AID588397 (National Center for Advancing Translational Sciences (NCATS), 2011)
Hit rate of the full screen: of about 1,300 compounds, about 1,000 (77%) were called active. About 7% were inconclusive and are not listed. Calls come from the whole dose curve; as a rule, active = well fitted inhibition curve with a large enough effect; inconclusive = small, poorly fitted or top-dose-only effect; inactive = no such curve, though single readings can be large or run the other way. So high a share suggests a set chosen from earlier hits. The list shows a part of the results.

Assay: qHTS of small molecules that selectively kill Giardia lamblia: Hit Validation.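 Note: viability measured as ATP content by luminescence so killing lowers signal; nearly all actives have a fitted effect of over 65% in size.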
Conditions: Giardia lamblia trophozoite viability, dose-response; series mostly up to 38.3 µM; activity change, negative = killing: at the top concentration
Method in brief: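 Luminescent ATP signal served as the viability read-out, measured 15-30 min after adding ATP detection reagent to trophozoites that had been incubated with compounds for 48 hrs at 37 deg C anaerobically at 100 cells/well.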
% is set by controls: 0 for no effect and ±100 for the full control effect; potency is the fitted concentration of half-maximal effect.

SMILES	Potency	activity change, negative = killing
CN=C1C=C/C(=N/N=c2\ccn(O)cc2C)C=C1C	1.45 µM (active)	–
COc1ccccc1C1OC2=C(Nc3ccc([N+](=O)[O-])cc3N2)C1=O (configuration not stated)	3.65 µM (active)	–
O=C(Nc1ccc(N2CCN(C(=O)c3ccccc3)CC2)cc1)c1ccc([N+](=O)[O-])o1	0.818 µM (active)	–
O=C(Nc1ccc(N2CCN(C(=O)c3ccc(Cl)cc3)CC2)cc1)c1ccc([N+](=O)[O-])o1	0.579 µM (active)	–
CCCCC(=O)Nc1ncc([N+](=O)[O-])s1	0.23 µM (active)	–
CCS(=O)(=O)N1Cc2ccccc2CC1C(=O)Nc1ccccc1OC (configuration not stated)	–	-4.77% (inactive)
Cc1nn(CCCC(=O)Nc2c(F)cc(F)cc2Br)c(C)c1[N+](=O)[O-]	–	-0.27% (inactive)
Cc1ccc(CCNC(=O)CN2C(=O)COc3ccc(S(=O)(=O)N4CCOCC4)cc32)cc1	–	-1.26% (inactive)
Nc1c(Cl)cc(C2=NCCn3c2c2ccc(C(F)(F)F)cc2[n+]3[O-])cc1Cl	0.163 µM (active)	–
O=C1/C(=C/c2ccncc2)CCC/C1=C\c1ccncc1	18.3 µM (active)	–
Cc1ncc([N+](=O)[O-])n1CCOC(=O)NC(NCc1ccccc1)C(Cl)(Cl)Cl (configuration not stated)	0.206 µM (active)	–
COc1cccc(NC2c3ccccc3C(=O)N2Cc2ccco2)c1 (configuration not stated)	–	-6.92% (inactive)
CC(C)C(=O)N1CCN(c2ccc(NC(=O)c3ccc([N+](=O)[O-])o3)cc2)CC1	1.03 µM (active)	–
CC1C/C(=C/c2ccncc2)C(=O)/C(=C/c2ccncc2)C1 (configuration not stated)	11.6 µM (active)	–
[O-][n+]1c2cc(C(F)(F)F)ccc2c2n1CCN=C2c1ccc(Cl)cc1	0.41 µM (active)	–
Cn1ccsc1=NC(=O)c1ccc([N+](=O)[O-])o1	0.206 µM (active)	–
CCC(=O)N1CCN(c2ccccc2NC(=O)c2ccc([N+](=O)[O-])o2)CC1	0.818 µM (active)	–
COc1ccc(N(CC(=O)N/N=C/c2cccc(OC)c2OC)S(=O)(=O)c2ccccc2)cc1	–	-8.54% (inactive)
COc1ccc(/C=N/Nc2cc(C)nc3c(C)cccc23)cc1	0.818 µM (active)	–
O=[N+]([O-])c1nn(-c2ccccc2)[n+]([O-])c1N1CCN(c2ccccc2F)CC1	1.16 µM (active)	–
CC(=O)N1CCc2c(sc(NC(=O)c3ccc([N+](=O)[O-])o3)c2C#N)C1	1.16 µM (active)	–
O=C(NCC(c1ccco1)N1CCCC1)c1ccc(S(=O)(=O)Nc2ccccc2Cl)cc1 (configuration not stated)	–	-15.3% (inactive)
COc1cc2sc3cc(NCCCN4CCOCC4)ccc3c(=O)c2cc1OC	5.16 µM (active)	–
COc1ccc(C(=O)C(C)OC(=O)CNC(=O)C2CCCCC2)cc1 (configuration not stated)	4.6 µM (active)	–
O=C(COc1cccnc1[N+](=O)[O-])Nc1ncc(Cl)cc1Cl	4.6 µM (active)	–
N#C/C(=C/c1ccc(O)c([N+](=O)[O-])c1)C(=O)Nc1ccccc1	3.26 µM (active)	–
Cc1cnc([N+](=O)[O-])n1CCOC(=O)NC(=O)c1c(F)cccc1F	1.3 µM (active)	–
